Drawing on article PMC7862700, “An all-to-all approach to the identification of sequence-specific readers for epigenetic DNA modifications on cytosine”, this text covers binding signal for two sequences.

Common to all, as to assay: DAPPL (digital affinity profiling via proximity ligation, sequencing); 10 mM Tris-HCl pH 7.5, 50 mM NaCl, 1 mM DTT, 4% glycerol, room temperature, 30 min; GST-TFs on glutathione beads, 16-mer random dsDNA library, 0.1% formaldehyde crosslink after washing; high values mean tight binding
Holding throughout (details): protein: recombinant; tags: N-terminal GST; dsDNA, one strand shown

In test [1] the target is T1, FLI1 (Homo sapiens, UniProt Q01543 1-452).
T1 sequence: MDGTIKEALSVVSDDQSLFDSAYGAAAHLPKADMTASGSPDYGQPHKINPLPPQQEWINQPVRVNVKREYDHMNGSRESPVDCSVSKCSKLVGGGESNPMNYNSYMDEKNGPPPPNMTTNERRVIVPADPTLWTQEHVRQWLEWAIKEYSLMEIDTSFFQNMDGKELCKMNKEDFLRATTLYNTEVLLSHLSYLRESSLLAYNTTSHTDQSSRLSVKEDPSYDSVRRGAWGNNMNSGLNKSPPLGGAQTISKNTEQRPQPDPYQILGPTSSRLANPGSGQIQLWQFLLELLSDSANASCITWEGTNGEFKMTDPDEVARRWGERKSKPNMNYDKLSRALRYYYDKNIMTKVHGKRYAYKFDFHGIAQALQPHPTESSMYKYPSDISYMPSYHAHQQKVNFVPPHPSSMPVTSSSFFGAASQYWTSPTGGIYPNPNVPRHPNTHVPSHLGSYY
The procedure, abridged:
(§1)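 Beads coated with glutathione captured GST-fused human transcription factors that had been expressed in yeast, and the factors were then given DNA barcodes and pooled with a tag-only sample. The pools were incubated with 200 nmole of a random double-stranded 16-mer DNA library in Tris/NaCl/DTT/glycerol buffer for 30 min at room temperature, washed, crosslinked with 0.1% formaldehyde and proximity-ligated with BsaI/T4 ligase at 37 °C for 1 h. PCR amplification and Illumina NextSeq500 sequencing came last. Binding signal is each hexamer's read frequency for a factor divided by its frequency for the tag-only sample.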

For test [2], the target named is T2, ELK1 (Homo sapiens, UniProt P19419 1-428).
T2 sequence: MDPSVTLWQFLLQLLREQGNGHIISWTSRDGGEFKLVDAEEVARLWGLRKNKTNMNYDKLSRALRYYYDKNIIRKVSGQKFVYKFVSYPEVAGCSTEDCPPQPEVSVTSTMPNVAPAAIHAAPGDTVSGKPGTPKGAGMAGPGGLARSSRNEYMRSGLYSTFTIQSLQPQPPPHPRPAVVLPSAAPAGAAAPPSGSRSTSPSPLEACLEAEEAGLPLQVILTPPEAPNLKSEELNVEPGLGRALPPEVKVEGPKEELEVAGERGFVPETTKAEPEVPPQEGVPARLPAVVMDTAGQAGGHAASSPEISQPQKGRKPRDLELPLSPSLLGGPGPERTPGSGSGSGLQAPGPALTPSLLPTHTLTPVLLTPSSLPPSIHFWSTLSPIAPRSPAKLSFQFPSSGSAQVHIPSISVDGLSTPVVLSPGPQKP
The procedure, abridged: as §1

Test [3] addresses T3, GABPA (Homo sapiens, UniProt Q06546 1-454).
T3 sequence: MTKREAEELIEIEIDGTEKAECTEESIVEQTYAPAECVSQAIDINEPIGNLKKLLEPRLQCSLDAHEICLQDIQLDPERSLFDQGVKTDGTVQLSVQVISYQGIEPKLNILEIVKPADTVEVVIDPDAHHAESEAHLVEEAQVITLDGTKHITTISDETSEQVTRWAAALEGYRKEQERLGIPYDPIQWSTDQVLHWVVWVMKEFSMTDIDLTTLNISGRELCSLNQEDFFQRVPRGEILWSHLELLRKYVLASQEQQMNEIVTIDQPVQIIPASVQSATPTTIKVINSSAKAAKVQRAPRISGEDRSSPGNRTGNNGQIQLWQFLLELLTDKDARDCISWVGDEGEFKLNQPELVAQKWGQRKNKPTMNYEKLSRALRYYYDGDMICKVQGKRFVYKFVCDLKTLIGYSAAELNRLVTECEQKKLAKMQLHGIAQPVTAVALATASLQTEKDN
The procedure, abridged:
as §1

Test [4] concerns the target ELF1 (Homo sapiens, UniProt P32519 1-619). The procedure, abridged: as §1
Test [5] addresses T4, EHF (Homo sapiens, UniProt Q9NZC4 1-300).
T4 sequence: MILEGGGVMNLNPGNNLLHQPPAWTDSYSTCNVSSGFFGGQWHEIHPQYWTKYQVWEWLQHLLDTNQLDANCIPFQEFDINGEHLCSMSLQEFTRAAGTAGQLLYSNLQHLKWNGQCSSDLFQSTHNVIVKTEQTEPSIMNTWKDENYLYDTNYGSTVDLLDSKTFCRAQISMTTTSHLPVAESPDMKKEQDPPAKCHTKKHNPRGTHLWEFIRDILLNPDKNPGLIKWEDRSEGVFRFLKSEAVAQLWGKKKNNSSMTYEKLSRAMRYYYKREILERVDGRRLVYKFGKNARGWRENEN
The procedure, abridged:
as §1

Test [6] deals with ETV5 (Homo sapiens, UniProt P41161 1-510). The procedure, abridged: as §1
Test [7] addresses T5, SPIC (Homo sapiens, UniProt Q8N5J4 1-248).
T5 sequence: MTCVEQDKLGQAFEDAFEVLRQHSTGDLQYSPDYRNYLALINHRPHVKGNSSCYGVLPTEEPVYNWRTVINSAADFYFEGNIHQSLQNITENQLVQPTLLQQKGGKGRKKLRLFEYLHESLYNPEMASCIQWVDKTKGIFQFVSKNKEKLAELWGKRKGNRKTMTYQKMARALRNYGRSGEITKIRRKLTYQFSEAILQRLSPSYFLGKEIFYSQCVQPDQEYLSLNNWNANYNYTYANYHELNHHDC
The procedure, abridged:
as §1

Test [8] addresses ELF4 (Homo sapiens, UniProt Q99607 1-663). The procedure, abridged:
as §1

In test [9] the target is T6, ELK4 (Homo sapiens, UniProt P28324-2 1-405).
T6 sequence: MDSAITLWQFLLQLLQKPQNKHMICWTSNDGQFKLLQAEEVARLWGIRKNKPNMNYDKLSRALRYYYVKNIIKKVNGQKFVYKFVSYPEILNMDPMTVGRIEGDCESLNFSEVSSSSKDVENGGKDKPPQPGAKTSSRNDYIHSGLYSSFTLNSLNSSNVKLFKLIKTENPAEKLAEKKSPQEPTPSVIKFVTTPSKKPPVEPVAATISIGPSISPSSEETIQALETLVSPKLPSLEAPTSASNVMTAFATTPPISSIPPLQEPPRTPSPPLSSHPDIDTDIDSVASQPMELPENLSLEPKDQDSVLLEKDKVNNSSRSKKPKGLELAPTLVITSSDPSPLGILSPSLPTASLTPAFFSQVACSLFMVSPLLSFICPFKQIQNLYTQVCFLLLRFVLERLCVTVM
The procedure, abridged:
as §1

Test [10] deals with T7, ETV2 (Homo sapiens, UniProt O00321 1-342).
T7 sequence: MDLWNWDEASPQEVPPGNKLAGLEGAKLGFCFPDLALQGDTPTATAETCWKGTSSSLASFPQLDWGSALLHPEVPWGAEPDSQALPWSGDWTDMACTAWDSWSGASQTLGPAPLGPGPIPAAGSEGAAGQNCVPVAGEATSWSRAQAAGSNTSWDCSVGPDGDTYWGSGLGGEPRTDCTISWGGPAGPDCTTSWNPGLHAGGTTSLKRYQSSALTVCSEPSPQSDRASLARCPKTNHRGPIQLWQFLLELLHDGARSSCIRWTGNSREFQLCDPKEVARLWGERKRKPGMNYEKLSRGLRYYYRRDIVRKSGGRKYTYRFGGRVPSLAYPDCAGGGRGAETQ
The procedure, abridged:
as §1

Test [11] concerns the target T8, ELF3 (Homo sapiens, UniProt P78545 1-371).
T8 sequence: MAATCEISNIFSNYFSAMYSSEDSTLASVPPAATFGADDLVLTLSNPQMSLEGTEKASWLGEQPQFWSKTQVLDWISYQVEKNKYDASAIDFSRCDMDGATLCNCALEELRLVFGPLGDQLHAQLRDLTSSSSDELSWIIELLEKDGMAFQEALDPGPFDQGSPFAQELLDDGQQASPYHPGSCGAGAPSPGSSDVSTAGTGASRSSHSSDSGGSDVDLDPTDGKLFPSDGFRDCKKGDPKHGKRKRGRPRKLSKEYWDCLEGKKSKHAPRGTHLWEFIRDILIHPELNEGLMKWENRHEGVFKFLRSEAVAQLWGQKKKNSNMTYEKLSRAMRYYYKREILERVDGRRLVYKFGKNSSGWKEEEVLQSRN
The procedure, abridged: as §1

Test [12] concerns the target ETV1 (Homo sapiens, UniProt P50549 1-477). The procedure, abridged: as §1
The target in test [13] is SPI1 (Homo sapiens, UniProt P17947 1-270). The procedure, abridged:
as §1

Test [14] addresses SPIB (Homo sapiens, UniProt Q01892 1-262). The procedure, abridged: as §1
Test [15] deals with T9, FEV (Homo sapiens, UniProt Q99581 1-238).
T9 sequence: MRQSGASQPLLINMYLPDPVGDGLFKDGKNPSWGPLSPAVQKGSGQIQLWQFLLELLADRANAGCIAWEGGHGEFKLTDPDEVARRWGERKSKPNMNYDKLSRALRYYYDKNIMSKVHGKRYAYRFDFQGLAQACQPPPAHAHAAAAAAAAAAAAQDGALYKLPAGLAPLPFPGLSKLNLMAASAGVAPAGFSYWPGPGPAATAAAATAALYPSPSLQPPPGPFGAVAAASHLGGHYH
The procedure, abridged:
as §1

ELF1, sequence (P32519 whole entry): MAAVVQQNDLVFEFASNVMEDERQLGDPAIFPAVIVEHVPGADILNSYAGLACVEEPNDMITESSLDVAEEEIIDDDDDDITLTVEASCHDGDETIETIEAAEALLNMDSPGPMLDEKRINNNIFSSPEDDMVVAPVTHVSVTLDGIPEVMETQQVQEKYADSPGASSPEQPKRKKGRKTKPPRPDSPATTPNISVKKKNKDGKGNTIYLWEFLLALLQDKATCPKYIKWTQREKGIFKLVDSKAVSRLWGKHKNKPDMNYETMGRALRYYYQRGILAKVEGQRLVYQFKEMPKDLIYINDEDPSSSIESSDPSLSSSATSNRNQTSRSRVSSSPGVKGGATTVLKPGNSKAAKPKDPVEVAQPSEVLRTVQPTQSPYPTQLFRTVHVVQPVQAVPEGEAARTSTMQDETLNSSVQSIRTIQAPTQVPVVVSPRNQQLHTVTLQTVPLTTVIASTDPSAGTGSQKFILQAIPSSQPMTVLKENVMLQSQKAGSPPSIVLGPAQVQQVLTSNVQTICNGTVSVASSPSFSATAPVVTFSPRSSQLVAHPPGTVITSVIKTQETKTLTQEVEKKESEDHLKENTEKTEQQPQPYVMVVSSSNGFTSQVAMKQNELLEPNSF
ELF4, sequence (Q99607 whole entry): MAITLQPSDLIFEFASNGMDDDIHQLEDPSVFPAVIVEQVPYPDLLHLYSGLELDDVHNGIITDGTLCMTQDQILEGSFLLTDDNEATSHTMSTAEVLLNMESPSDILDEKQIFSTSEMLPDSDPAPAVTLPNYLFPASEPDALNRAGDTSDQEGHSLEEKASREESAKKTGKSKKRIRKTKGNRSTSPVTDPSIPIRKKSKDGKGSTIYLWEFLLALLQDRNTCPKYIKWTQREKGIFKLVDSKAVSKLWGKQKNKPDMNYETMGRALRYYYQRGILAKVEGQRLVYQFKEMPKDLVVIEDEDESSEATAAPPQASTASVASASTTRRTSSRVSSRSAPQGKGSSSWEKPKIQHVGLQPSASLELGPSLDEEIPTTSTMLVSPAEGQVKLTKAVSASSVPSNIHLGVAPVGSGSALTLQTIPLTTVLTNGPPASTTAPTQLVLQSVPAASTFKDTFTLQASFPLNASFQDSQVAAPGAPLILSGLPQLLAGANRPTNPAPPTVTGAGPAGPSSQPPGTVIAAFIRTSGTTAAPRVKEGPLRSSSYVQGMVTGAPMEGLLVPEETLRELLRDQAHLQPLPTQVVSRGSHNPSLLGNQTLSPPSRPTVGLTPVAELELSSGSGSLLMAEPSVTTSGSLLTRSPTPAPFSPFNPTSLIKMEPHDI
ETV5, sequence (P41161 whole entry): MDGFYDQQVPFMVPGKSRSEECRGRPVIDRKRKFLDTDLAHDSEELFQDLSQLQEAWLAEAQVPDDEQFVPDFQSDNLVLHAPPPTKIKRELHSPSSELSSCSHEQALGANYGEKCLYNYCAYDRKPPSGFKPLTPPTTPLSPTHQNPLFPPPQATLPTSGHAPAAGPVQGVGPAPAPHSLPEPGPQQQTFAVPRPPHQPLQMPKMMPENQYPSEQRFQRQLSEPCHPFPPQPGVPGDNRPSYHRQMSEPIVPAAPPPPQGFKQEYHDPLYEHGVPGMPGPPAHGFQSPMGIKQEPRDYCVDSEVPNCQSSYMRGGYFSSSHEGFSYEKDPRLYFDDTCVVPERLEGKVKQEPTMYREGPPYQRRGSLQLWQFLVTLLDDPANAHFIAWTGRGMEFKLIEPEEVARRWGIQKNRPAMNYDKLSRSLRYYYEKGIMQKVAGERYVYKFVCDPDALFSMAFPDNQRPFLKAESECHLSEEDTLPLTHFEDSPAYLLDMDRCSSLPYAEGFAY
ETV1, sequence (P50549 whole entry): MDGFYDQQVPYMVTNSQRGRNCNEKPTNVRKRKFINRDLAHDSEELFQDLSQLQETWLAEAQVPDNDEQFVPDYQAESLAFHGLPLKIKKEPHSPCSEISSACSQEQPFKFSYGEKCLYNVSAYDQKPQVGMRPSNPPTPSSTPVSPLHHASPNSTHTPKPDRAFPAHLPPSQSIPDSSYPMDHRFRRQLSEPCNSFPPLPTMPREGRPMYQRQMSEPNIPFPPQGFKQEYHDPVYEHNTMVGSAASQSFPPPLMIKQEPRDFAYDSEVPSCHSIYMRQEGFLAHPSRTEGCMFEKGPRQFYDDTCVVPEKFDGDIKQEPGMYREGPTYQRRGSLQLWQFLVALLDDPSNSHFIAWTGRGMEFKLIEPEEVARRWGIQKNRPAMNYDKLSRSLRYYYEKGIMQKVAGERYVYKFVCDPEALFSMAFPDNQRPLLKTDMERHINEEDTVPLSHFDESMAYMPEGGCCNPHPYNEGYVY
SPIB, sequence (Q01892 whole entry): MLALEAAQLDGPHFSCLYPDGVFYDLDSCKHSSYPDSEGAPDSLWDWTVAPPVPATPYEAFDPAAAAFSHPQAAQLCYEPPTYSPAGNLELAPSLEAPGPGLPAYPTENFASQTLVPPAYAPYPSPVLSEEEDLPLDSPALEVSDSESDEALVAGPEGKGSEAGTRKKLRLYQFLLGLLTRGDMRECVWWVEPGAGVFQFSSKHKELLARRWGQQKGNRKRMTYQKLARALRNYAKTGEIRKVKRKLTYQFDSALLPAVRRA

For GCAATA, the binding signal in [1] is 1.02 fold enrichment (6-mer frequency, TF over GST control); in test [2] it was 1.1 fold enrichment (6-mer frequency, TF over GST control); in [3], 1.02 fold enrichment (6-mer frequency, TF over GST control); in test [4], 1.05 fold enrichment (6-mer frequency, TF over GST control); in test [5], 1.07 fold enrichment (6-mer frequency, TF over GST control); in test [6] it was 1.07 fold enrichment (6-mer frequency, TF over GST control). The binding signal in test [7] is 1.16 fold enrichment (6-mer frequency, TF over GST control); in test [8], 1.07 fold enrichment (6-mer frequency, TF over GST control); in test [9], 1.11 fold enrichment (6-mer frequency, TF over GST control); in [10], 1.01 fold enrichment (6-mer frequency, TF over GST control); in [11], 1.09 fold enrichment (6-mer frequency, TF over GST control); in test [12] it was 1.07 fold enrichment (6-mer frequency, TF over GST control).

On to CTATGT, for which the binding signal in test [1] is 1.11 fold enrichment (6-mer frequency, TF over GST control); in [2] it was 1.11 fold enrichment (6-mer frequency, TF over GST control); in test [3] it was 1.22 fold enrichment (6-mer frequency, TF over GST control); in [4], 1.09 fold enrichment (6-mer frequency, TF over GST control); in test [5], 1.03 fold enrichment (6-mer frequency, TF over GST control); in test [13], 1.04 fold enrichment (6-mer frequency, TF over GST control). The binding signal was 1.15 fold enrichment (6-mer frequency, TF over GST control) in test [14]; 1.09 fold enrichment (6-mer frequency, TF over GST control) in [15]; 1.01 fold enrichment (6-mer frequency, TF over GST control) in test [6]; 1.01 fold enrichment (6-mer frequency, TF over GST control) in test [7]; 1.18 fold enrichment (6-mer frequency, TF over GST control) in test [8]; 1.15 fold enrichment (6-mer frequency, TF over GST control) in test [9]. Also, the binding signal is 1.14 fold enrichment (6-mer frequency, TF over GST control) in test [10]; 1.23 fold enrichment (6-mer frequency, TF over GST control) in test [11]; 1 fold enrichment (6-mer frequency, TF over GST control) in [12].
